Experimental data taken from PubChem BioAssay.
Unmarked numbers belong to inactive results. How the calls were made is not given here.

Tested on: Aerobactin synthetase IucA (Klebsiella pneumoniae hvKP1)
Experiment: IucA enzyme inhibition, primary screen, biochemical, Spectrum library (AID 1346200);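 further: 100% = wells without compound and 0% = wells lacking enzyme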
Conditions: malachite green pyrophosphate, A620, at 8 µM, active compounds read low

Compared with `C=CC(C1=CC(=O)C(OC)=CC1=O)c1ccccc1` (stereo not given), `O=c1oc2ccccc2cc1O` is lower in activity remaining: 113% for the first, 110% for the second.

First: CC(C)c1c(C(=O)c2ccccc2)c(-c2ccccc2)c(-c2ccc(F)cc2)n1CC[C@@H](O)C[C@@H](O)CC(=O)O
Second: CN1C(CC(=O)c2ccccc2)CCCC1CC(O)c1ccccc1 (stereo not given)
The activity remaining of the first is higher: 116% for the first, 108% for the second.

First: C[C@H](N)[C@H](O)c1cccc(O)c1
Second: NC(Cc1c[nH]c2ccccc12)C(=O)O (stereo not given)
The activity remaining of the first is higher: 115% for the first, 107% for the second.

Going from `CC(=O)OCC(=O)[C@@]1(O)CCC2C3CCC4=CC(=O)CC[C@]4(C)C3C(=O)C[C@@]21C` (stereo not given in full) to `C/C1=C\CCC(=O)C2CC(C)(C)C2CC1` (stereo not given), the activity remaining falls from 120% to 105%.

First: CC(=O)N[C@@H](CC(=O)O)C(=O)O
Second: CCNC(=O)CC[C@H](N)C(=O)O
The activity remaining of the first is lower: 110% for the first, 119% for the second.

First: OC1=Cc2c(O)cc(O)cc2OC1(O)c1ccc(O)c(O)c1 (stereo not given)
Second: Oc1c(Cl)cc(Cl)cc1Sc1cc(Cl)cc(Cl)c1O
The activity remaining of the first is lower: 81.3% for the first, 118% for the second.

First: O=C(O)COCCN1CCN(C(c2ccccc2)c2ccc(Cl)cc2)CC1 (stereo not given)
Second: CC(C)(Oc1ccc(CCNC(=O)c2ccc(Cl)cc2)cc1)C(=O)O
The activity remaining of the first is higher: 116% for the first, 96.6% for the second.

Compared with `O=C1C=CC(=O)c2c(O)c(Cl)c(Cl)c(O)c21`, `CC(C)(O)[C@@H]1Cc2cc3ccc(=O)oc3cc2O1` is higher in activity remaining: 109% for the first, 113% for the second.

First: CC(=O)O[C@@H]1CC2C(C)(C)[C@H](O)C=C[C@]2(C)C2CC[C@@]3(C)[C@H](c4ccoc4)OC(=O)C4OC43[C@@]21C (stereo not given in full)
Second: CC1(C)C=CC(=O)[C@@]2(C)C1CC(=O)[C@]1(C)C2CC[C@@]2(C)[C@H](c3ccoc3)OC(=O)C3OC321 (stereo not given in full)
The activity remaining of the first is lower: 107% for the first, 123% for the second.

Going from `C1N2CN3CN1CN(C2)C3` to `CCn1cc(C(=O)O)c(=O)c2cnc(N3CCCC3)nc21`, the activity remaining rises from 104% to 105%.

Going from `Cn1c([N+](=O)[O-])cnc1COC(N)=O` to `NC(=O)c1cccnc1`, the activity remaining rises from 104% to 109%.

First: C#CCCCCCCCCCCCC(O)CC(O)COC(C)=O (stereo not given)
Second: CCC[C@@H]1C[C@@H](C(=O)N[C@H]([C@H]2O[C@H](SC)[C@H](O)[C@@H](O)[C@H]2O)[C@H](C)O)N(C)C1
The activity remaining of the first is lower: 109% for the first, 111% for the second.

In the case of `COc1cc2c(cc1OC)C1Cc3ccc(OC)c(OC)c3CN1CC2` (stereo not given), the activity remaining was 118%.
